Source: PubChem
JMJD2A Tudor: qHTS Assay for Inhibitors of JMJD2A-Tudor Domain. Lysine-specific demethylase 4A (Homo sapiens), O75164. AID 504339, 2011. Potency, µM (series often up to 114 µM), for inactives: at the top dose activity change, negative = inhibition, usual class: inhibitors. AlphaScreen JMJD2A-Tudor / H3K4me3 peptide binding. 4.4% of 390,000 active; also: % is scaled to controls: 0 for no effect and ±100 for the full control effect; nearly all actives have a fitted effect of over 50% in size
L3MBTL1 block: qHTS Assay for the Inhibitors of L3MBTL1. Lethal(3)malignant brain tumor-like protein 1 (Homo sapiens), Q9Y468. AlphaScreen L3MBTL1–H3K9me1 peptide binding. Potency, µM (highest dose often 57.1 µM), for inactives: at the highest dose activity, negative = inhibition, most hits filed as inhibitors. 0.66% of 230,000 active. AID 485360, 2010; also: % is scaled to controls: 0 for no effect and ±100 for the full control effect; nearly all actives have a fitted effect of over 60% in size
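First, the protein-peptide complex forms for 30 min at room temperature (L3MBTL1 50 nM, biotinylated H3K9me1 peptide 75 nM). Next, compounds are pin-transferred and incubated 30 min. Finally, AlphaScreen beads are added and read after 30 min.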
HP1b chromo inh: HTS for Inhibitors of HP1-beta Chromodomain Interactions with Methylated Histone Tails | 0.56% of 390,000 active | Potency, µM (highest dose often 114 µM), for inactives: top-dose activity change, negative = inhibition, hits mostly inhibitors | AlphaScreen HP1-beta / biotin-H3K9me3 peptide binding | Chromobox protein homolog 1 (Homo sapiens), P83916; also: nearly all actives have a fitted effect of over 70% in size
Target sequence (P83916 whole entry, looked up): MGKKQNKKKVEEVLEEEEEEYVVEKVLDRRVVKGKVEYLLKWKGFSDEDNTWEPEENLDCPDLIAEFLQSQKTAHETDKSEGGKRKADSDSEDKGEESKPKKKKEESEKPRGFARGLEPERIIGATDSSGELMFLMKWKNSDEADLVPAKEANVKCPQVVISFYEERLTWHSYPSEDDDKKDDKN
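HP1-beta protein (50 nM final) preincubated 30 min at room temperature with biotinylated H3(1-18)K9me3 peptide (50 nM) in PBS pH 7.4, 0.01% Tween-20, then compound added for 30 min. AlphaScreen streptavidin donor/nickel chelate acceptor beads (10 ug/mL final), 30 min dark, luminescence read.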
G9a inh: qHTS Assay for Inhibitors of Histone Lysine Methyltransferase G9a. AID 504332, 2011. 8.8% of 350,000 active. Histone-lysine N-methyltransferase EHMT2 (Homo sapiens), Q96KQ7. G9a H3K9 monomethylation, AlphaScreen, 2 h. Potency, µM (series often up to 102 µM), for the others: at the top dose activity, negative = inhibition, hits mostly inhibitors; also: % is scaled to controls: 0 for no effect and ±100 for the full control effect; nearly all actives have a fitted effect of over 75% in size
Target sequence (Q96KQ7 913-1193 limits assumed): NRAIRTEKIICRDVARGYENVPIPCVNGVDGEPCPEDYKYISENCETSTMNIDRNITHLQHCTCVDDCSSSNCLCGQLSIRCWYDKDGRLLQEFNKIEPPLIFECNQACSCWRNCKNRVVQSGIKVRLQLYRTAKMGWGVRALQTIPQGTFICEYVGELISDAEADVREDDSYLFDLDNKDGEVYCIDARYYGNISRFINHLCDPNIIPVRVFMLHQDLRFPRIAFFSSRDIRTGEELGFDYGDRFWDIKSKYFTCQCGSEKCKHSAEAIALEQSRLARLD
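Methyltransferase reactions run at room temperature for 2 h (20 nM enzyme, 500 nM biotin-H3K9 peptide, 20 uM SAM) after a 15 min compound preincubation; product detected by AlphaScreen beads and anti-H3K9me1 antibody.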
Sfp PPTase inh: qHTS Assay for Inhibitors of Bacillus subtilis Sfp phosphopantetheinyl transferase (PPTase); 4'-phosphopantetheinyl transferase ffp (Bacillus subtilis), Q9F4F7; Biochemical Sfp PPTase activity, qHTS; Potency, µM, for the others: largest response in the series, negative = inhibition, usual class: inhibitors; 3.5% of 310,000 active;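 also: the enzyme is Sfp with the accession as filed and its product quenches rhodamine fluorescence; 0% = enzyme reaction without inhibitor and -100% = no enzyme wells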
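Sfp 15 nM + cpd, 15 min RT; start w/ rhodamine-CoA 5 uM, BHQ-2-YbbR 12.5 uM (final); 50 mM Hepes pH 7.6, 10 mM MgCl2, 0.01% NP-40, 0.01% BSA; read 525/598 nm at 0 and 30 min.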
BAZ2B inh: qHTS Assay for Inhibitors of BAZ2B. Bromodomain adjacent to zinc finger domain protein 2B (Homo sapiens), Q9UIF8. AlphaScreen BAZ2B-H3K14Ac peptide displacement. Potency, µM (doses to about 114 µM), for inactives: at the top dose activity change, negative = inhibition, usual class: inhibitors. 4.4% of 360,000 active; also: % is scaled to controls: 0 for no effect and ±100 for the full control effect; nearly all actives have a fitted effect of over 60% in size
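In this displacement format the biotinylated H3(5-23) peptide acetylated at Lys14 serves as ligand at 50 nM, with BAZ2B at 50 nM in PBS pH 7.4 containing 0.01% Tween-20. Donor and acceptor beads are 10 ug/mL final.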
Starred values were filed as active, the others as inactive; u = inconclusive; x = not tested or not shown; [ ] = remark or other dose. In the library only some 12% were active in any assay of this set; here they are far more common. Calls follow the shape of the dose curve; as a rule, active = well fitted curve in the direction sought with a large enough effect; inconclusive = small, poorly fitted or top-dose-only effect, or another doubt; inactive = no such curve, though single readings can be large; an effect the other way counts as inactive or inconclusive. Potency is read from the fitted curve at half-maximal effect.

SMILES | JMJD2A Tudor | L3MBTL1 block | HP1b chromo inh | G9a inh | Sfp PPTase inh | BAZ2B inh
C[C@H](N)c1nnc(SCC(=O)c2ccc(Cl)cc2)o1 | -5% | x | 10% | u | -2% | u
CCn1c(C(C)NC(=O)c2cccc(C)c2)n[nH]c1=S (centres undefined) | -23% | -2% | 59% | 45µM* | -5% | -33%
O=S(=O)(c1cccc(Cl)c1Cl)N1CCN(C(=S)NCCCN2CCOCC2)CC1 | 1.6µM* | -5% | 28µM* | 35µM* | -20% | 50µM*
Cc1ccc(S(=O)(=O)N2CCN3CCCC3C2)cc1 (centres undefined) | -11% | 1% | 20% | -4% | 11% | 0%
COc1ccc(-c2cn3c(n2)sc2cc(C(=O)NC4CCCc5ccccc54)ccc23)cc1 (centres undefined) | -8% | x | 7% | 2%[59 µM] | x | 4%
COc1ccc(-n2c(=O)c3ccccc3c3ccccc3c2=O)c(OC)c1 | -30% | -5% | 30% | 10µM* | 5% | -8%
CCN(CC)CCCNC(=O)c1c2c(nc3ccccc13)C(=O)N(C1CCCCC1)C2 | -20% | x | 19% | 8%[59 µM] | x | -3%
CN(C)c1ccc(C(CNC(=O)COc2ccccc2)N2CCOCC2)cc1 (centres undefined) | -18% | x | 17% | -4%[12.7 µM] | x | -28%
CC1CCC(NC(=O)CCS(=O)(=O)c2ccc3c(c2)CC(C)N3C(=O)C2CC2)CC1 (centres undefined) | u | x | -9% | -47% | 6% | -17%[57.1 µM]
CCCN1CCC(=NNc2ccc(C(=O)O)cc2)CC1 | -24% | 2% | 23% | 7.9µM* | u | u
CCC(c1nnnn1C1CCCCC1)N(Cc1ccco1)Cc1cc2ccc(OC)cc2[nH]c1=O (centres undefined) | -34% | 6% | -13% | 4%[12.7 µM] | -23% | -30%
Cc1cc(/C=N/NC(=O)c2ccccc2F)c(C)n1-c1ccccc1 | -20% | x | -7% | 50µM* | 2% | -37%
Cc1nnc(NC(=O)c2cccc(S(=O)(=O)N3CC(c4ccccc4)CC3=O)c2)s1 (centres undefined) | -8% | x | 44% | 50µM* | 20% | 6%
O=P(O)(O)C(O)(Cc1cccnc1)P(=O)(O)O | x | x | x | 18µM* | 13% | x
CCOc1cccc2sc(N(CCN(C)C)C(=O)c3cc4ccccc4cc3OC)nc12 | 45µM* | x | -20% | 40µM* | u | u
COc1ccc(C2=CC(c3ccc(OC)c(OC)c3)n3nnnc3N2)c(OC)c1 (centres undefined) | u | 4% | 69% | 50µM* | -1% | -28%
CCOC(=O)N1CCN(c2cc(=O)n(-c3ccc(Br)cc3)c(=O)[nH]2)CC1 | -17% | -5% | -1% | u | 6% | 1%
CCOC(=O)N1CCN(c2cc3[nH]c(=S)[nH]c3cc2F)CC1 | 45µM* | 4% | -29% | 2.2µM* | 23% | 4%
CCCCCC/C=C1\CC(C(=O)OCC)Oc2ccccc21 (centres undefined) (tested in a mixture with another compound) | x | x | x | 170% | 16% | x
Cc1ccc(/C=C/C(=O)NCc2ccncc2)cc1 | -6% | 9% | 42% | -9% | 15% | -2%
Cc1nn(-c2ccccc2)c(C)c1C1C(C#N)=C(N)Oc2n[nH]c(C)c21 (centres undefined) | -6% | -2% | 31% | u | 9% | -20%
CSc1cccc(NC(=O)C2CCN(c3nc4ccccc4[nH]3)CC2)c1 | -21% | x | 22%[57 µM] | -31%[59 µM] | x | -20%
CCn1c(CN2CCOCC2)nc2cc(NC(=O)c3cccc([N+](=O)[O-])c3)ccc21 | -23% | x | 24% | -19%[59 µM] | x | -17%
Cc1nc2ccccc2n1CC(=O)OCC(=O)NC1CC1 | 10% | 1% | 22% | 11% | 27% | 3%
CCOc1ccc(C(=O)Nc2cccc(C)n2)cc1 | -23%[11.4 µM] | -5% | 30% | 50µM* | 4% | -9%
CCC(C)NC(=O)Cn1c(=O)ccc2cc(S(=O)(=O)N3CCCC3)ccc21 (centres undefined) | -1% | x | 11%[57 µM] | 12%[59 µM] | x | 3%
